Source: the supplement of paper PMC12632987

B1: usp_38_diff_out_18_14_258 (protein)
chain: SAELEEATISNLKLLKEDVKKETERVIRLLEKNKDDPERVKRIYERAQRDLAGVETYAKEVLEEAKKNGWEEKEKAAKELLEEVDKAKEEIEKKVKEVLA
B2: usp_38_diff_out_18_14_270 (protein)
chain: SEELKKALLSNLESLKKDVKEYTERVLRLLEKRKDDPEQVERIVERAERDLAGVEEYAKEVLKEAKKLGDEELLKAAEELIKLTKEARERIEKKREEVLK
B3: usp_38_diff_out_18_14_264 (protein)
chain: SEELSEAEKSALKLLKKDVEEETERVIRLLRQAKDDPERVKRIYERAKRNLAGVRKYAEEVLKRAEEAGDEETKKAAEELLKKIEEAEKRIEEEYKRVTA
B4: usp_38_diff_out_18_14_263 (protein)
chain: SEELAQADIDALNLLKKDVEEDTERVIRLLEKSKDDPERVKRIYERALRNLAGVKKYAEEVKKEAEERGNEETIKAANELLKTIEEAKKRLEEKYKEVMK
B5: usp_38_diff_out_18_14_259 (protein)
chain: SEELTEALISNLESLKEDVKKDTERVIRLLEKRKDDPEQVKRIKERFERDLAGVEKYAKEVLEEAKKEGNEKLAKAAEELLKTVEAARKEVEEKVAKVLA
B6: usp_38_diff_out_18_14_262 (protein)
chain: SEELAQADIDALNLLKEDVKKDTERKIRLLKKAKDDPELVKRIYERAKRNLEGVRTYAEEIKKRAEEAGDEETIKAAEELLKEIEEAEKKLEEAYKEVMA
B7: usp_38_diff_out_18_14_267 (protein)
chain: SAELSEALKSNLETLTADVAADTDRVIRLLDARKDDPEAVKRIHERARRNLAGVEAYAEEVKAEAEKAGDAEVKAAAEKLLAAVAAARARIDARYAEVMA
B8: usp_38_diff_out_18_14_274 (protein)
chain: SEELSEALKSNLESLKKDVEKDTKRTIELLKKNKDDPERVKRIVERAERNLEGVITFAEEVLKEAEKRGDEEVKKAAEELIKKAKEALEKIKEEAKKVLA
B9: usp_38_diff_out_18_14_261 (protein)
chain: SEELSEAKISALKLLEKSVKEDTERKIRLLEKAKDDPERVKRIYERALRELAGVREYAEEVLKEAKEAGDEETAEAAKRLLKTIEEARERLEEEYKRVMA
B10: usp_38_diff_out_18_14_271 (protein)
chain: SEELAAALQSNLESLERAVREDTERVIRLLEKNRDDPERVKRIVERAERDLAGVEAYAQEVLREARAAGDAATQEAAERLLEEARRAREEIRRKAEEVLA
B11: usp_38_diff_out_18_14_269 (protein)
chain: SAELAAAKVSNLKTLKEDVERDTERVIRLLEANRDDPERVRRIHERALRNLEGVRKYAEEVKEEAEKEGDKETVKAAEELLKKIEEARRRIDARYAEVMA
B12: usp_38_diff_out_18_14_273 (protein)
chain: SEERREALLSNLKSLKKDVKEYTKRVLKLLEKNKNDPERVKRIYERAKRNLAGVKAYAEEVLKEAKEEGDEETLKAAEELIKEAKEAEEKIKKKVEEVLK
B13: usp_38_diff_out_18_14_268 (protein)
chain: SEELAEAEVSNLKTLERDVKEDTERVIRLLRKNKDDPERVKRIYERAKRDLAGVRAYAEEVKRRAEEEGWEEVVAAAERLLKTIDEARKRIEEEYKRVME
B14: usp_38_diff_out_18_14_272 (protein)
chain: DEELSEALLSNLKSLKEDVKEYTKRVLRLLEANKDDPERVKRIYERAERNLEGVEKFAEEVLKEAKERGDEEVQKAAKELKEEAKKAREEIKKKVKEVLA
B15: usp_38_diff_out_18_14_266 (protein)
chain: SEELDEALVKNLETLKKDVKENTERVIKLLRKNKDDPERVKRIYERAKRNLEGVKKYAEEVLKEAEKRGWKKTVKAAKELLKEVEEAKKKIEEEYKKVME
B16: usp_38_diff_out_18_14_260 (protein)
chain: SEELKEATISNLKSLKEDVKEDTERVIRLLKARKDDPEQVKRIYERAKRNLEGVKTYAEEVLKEAEEEGWEELKKAAEELLKEIEEAEKKIEAEVKEVLA

Target: T1, USP38, Q8NB14
T1 chain: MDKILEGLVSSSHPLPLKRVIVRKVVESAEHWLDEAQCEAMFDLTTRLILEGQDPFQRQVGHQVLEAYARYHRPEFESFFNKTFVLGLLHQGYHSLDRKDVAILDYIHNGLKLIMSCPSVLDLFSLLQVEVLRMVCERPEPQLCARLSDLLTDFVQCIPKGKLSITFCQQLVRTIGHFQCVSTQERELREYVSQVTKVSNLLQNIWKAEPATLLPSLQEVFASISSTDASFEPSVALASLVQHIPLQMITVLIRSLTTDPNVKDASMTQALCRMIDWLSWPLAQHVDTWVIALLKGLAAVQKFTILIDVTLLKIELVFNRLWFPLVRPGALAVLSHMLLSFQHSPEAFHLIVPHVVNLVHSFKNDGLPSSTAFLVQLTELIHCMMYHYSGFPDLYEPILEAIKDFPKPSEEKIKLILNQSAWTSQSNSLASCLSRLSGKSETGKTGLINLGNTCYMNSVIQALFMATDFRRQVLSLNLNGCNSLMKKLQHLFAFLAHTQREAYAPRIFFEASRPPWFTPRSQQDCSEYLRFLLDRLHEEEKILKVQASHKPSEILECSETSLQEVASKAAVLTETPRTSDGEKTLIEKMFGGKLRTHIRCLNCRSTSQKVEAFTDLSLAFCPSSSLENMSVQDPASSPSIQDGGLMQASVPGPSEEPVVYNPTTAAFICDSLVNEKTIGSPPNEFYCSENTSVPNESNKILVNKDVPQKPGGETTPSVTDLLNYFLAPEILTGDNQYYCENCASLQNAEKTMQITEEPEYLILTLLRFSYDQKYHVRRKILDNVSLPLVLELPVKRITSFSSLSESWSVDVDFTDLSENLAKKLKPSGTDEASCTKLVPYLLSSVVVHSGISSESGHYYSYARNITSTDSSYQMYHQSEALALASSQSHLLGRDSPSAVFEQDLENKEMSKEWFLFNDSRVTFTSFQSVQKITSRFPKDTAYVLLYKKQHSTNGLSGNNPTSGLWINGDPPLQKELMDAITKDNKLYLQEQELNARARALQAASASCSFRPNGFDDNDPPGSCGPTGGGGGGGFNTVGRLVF
Experiment: median log2 fold change of GCK-ALFA target abundance (FLAG IP / Myc IP barcode read proportion) (log2 ratio); each designed protein is fused to an ALFA-tag nanobody in HEK293 cells to bring the named protein to FLAG-tagged glucokinase (GCK); Myc marks an untargeted standard; higher = target protein stabilised (more abundant)
Settings: target protein: 3xFLAG-MCP-GCK-ALFA reporter; HEK293 landing pad (RPLP)
Procedure, shortened: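 The readout is target abundance, the per-binder median log2 ratio of FLAG to Myc barcode read proportions. It came from HEK293 landing-pad cells carrying a recombined ALFA-nanobody-fused binder library, induced with 2 μg mL^−1 doxycycline and transfected with a plasmid for a FLAG-tagged target and a Myc-tagged standard. After 48 h, lysates were immunoprecipitated with anti-FLAG and anti-Myc, and circular RNA barcodes were reverse transcribed, amplified and sequenced. Each barcode needed a proportion of at least 10^−7 in both replicates and each binder at least 3 barcodes per replicate, a pseudocount of 10^−6 was added, and the replicates were pooled.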

First: B1
Second: B2
The “median log2 fold change” value of the first is higher: 0.144 for the first, -0.331 for the second.

B3 and B4 are within 0.2 log units of each other in “median log2 fold change” value: 0.118 for the first, 0.123 for the second.

First: B5
Second: B6
The “median log2 fold change” value of the first is lower: -0.00381 for the first, 0.391 for the second.

B7 and B8 are within 0.2 log units of each other in “median log2 fold change” value: 0.0912 for the first, 0.186 for the second.

B9 and B10 are within 0.2 log units of each other in “median log2 fold change” value: 0.0867 for the first, -0.0538 for the second.

Going from B11 to B12, the “median log2 fold change” value falls from 0.153 to -1.06.

B13 and B14 are within 0.2 log units of each other in “median log2 fold change” value: -0.0262 for the first, -0.188 for the second.

Compared with B15, B16 is higher in “median log2 fold change” value: -0.521 for the first, 0.0949 for the second.
